From PubChem BioAssay (NCI)
This is part of a sample that, as a whole, favours compounds with a hit. Of some 83,000 tested, about 20% had one in any assay.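 Cells were grown in 96-well plates and exposed to the test compound at a single concentration for 48 hours; results are reported as percent growth, with values below 10 considered active.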 Activity calls are given as the source filed them.

test system: HL-60(TB) leukemia; assay: NCI-60 one-dose screen, 48 h (100 = growth as untreated, 0 = no growth, -100 = all killed); conditions: 10 µM unless noted

SMILES | growth
COc1ccc(CCN=Cc2ccc(Cl)cc2)cc1OC | 86.6% (inactive)
CCOC(=O)c1nn(C2CCCCO2)c2ccc(NS(=O)(=O)c3ccc(C)cc3)cc12 (stereo not given) | 97.6% (inactive)
CC(=O)Nc1c(C)cc(C)cc1C | 99.8% (inactive)
O=[N+]([O-])c1ccc(N/N=C\c2ccc(O)cc2O)nc1 | 0.875% (active)
c1ccc(Nc2nc(Nc3ccccc3)nc(Nc3ccccc3)n2)cc1 | 63.8% (inactive)
COC(=O)[C@]12CC[C@@H](C)[C@H](C)[C@@H]1C1=CC[C@@H]3[C@@]4(C)C[C@@H](OC(=O)/C=C/c5ccccc5)[C@H](O)[C@@](C)(CO)[C@@H]4[C@H](O)C[C@@]3(C)[C@]1(C)CC2 | -20.6% (active)
C=CCN1C(=O)[C@]2(SC1=S)[C@H](c1cccc(Cl)c1)CN(C)[C@]21C(=O)NC2C=CC(Cl)=C[C@H]21 (stereo not given in full) | -39.8% (active)
O=C(N/N=C/c1ccc(OC(F)F)c(OC2CCCC2)c1)c1cnn2c1NC(c1ccccc1)C2 (stereo not given) | 100% (inactive)
Fc1ccc2[nH]cc(SSc3c[nH]c4ccc(F)cc34)c2c1 | -32.3% (active)
O=C(Nc1ccccc1O)c1ccc(CNC(=O)c2sccc2Nc2ccnc(C(F)(F)F)c2)cc1 | 25.2% (inactive)
CN(CCCCCl)P(=O)(OCc1ccc([N+](=O)[O-])o1)C(F)(F)c1ccc(CC(=O)NC[C@@H](O)/C=C\[C@@H](O)[C@H](CO)Cc2ccccc2)cc1 (stereo not given in full) | 80.3% (inactive)
COc1ccc2nc3cc(Cl)ccc3c(NCCN)c2c1 | -51.5% (active)
COc1ccc(/C=C/c2nc3ccccc3c(=O)n2-c2ccc(C#Cc3ccc(C(C)(C)C)cc3)cc2C)c(OC)c1 | 67.4% (inactive)
C#C[C@]1(O)CC[C@H]2[C@@H]3CC[C@H]4CC(F)(F)CC[C@]4(C)[C@H]3CC[C@@]21C | 107% (inactive)
CNc1nc(S(=O)c2ccc(C#N)cc2)nc2ccccc12 (stereo not given) | 79.9% (inactive)
COc1cc(CCC[P+](c2ccccc2)(c2ccccc2)c2ccccc2)c(OC)c2c1OCO2 | 13.6% (inactive)
CC(NNC(C)c1ccccc1)c1ccccc1 (stereo not given) | 113% (inactive)
Brc1cnc2[nH]cc(-c3nnc(-c4ccccc4)o3)c2c1 | 94.5% (inactive)
O=C(c1ccccc1)N(C(=S)NCCc1ccc(Cl)cc1)c1ccccc1 | 54.4% (inactive)
Nc1ccccc1SC1CC(=O)N(c2ccc(Cl)c(Cl)c2)C1=O (stereo not given) | 139% (inactive)

SMILES | growth
Cc1cc2nc3c4cccc(O)c4n(CCN(C)C)c3nc2cc1C | 29.2% (inactive)
O=C(Nc1ccc(Cl)cc1)Nc1ccc(Oc2nncc3ccccc23)cc1 | 3.65% (active)
O=C(/C=C/c1cc2ccccc2[nH]c1=O)c1ccc(O)cc1 | 16% (inactive)
COc1ccc(Nc2nc(Nc3cc(C)[nH]n3)c3cc(OC)c(OC)cc3n2)cc1 | -50.5% [20 µM] (active)
COc1ccc2c(c1)O/C(=C\c1cccc(OCC(=O)Nc3nc4c(s3)CCCC4)c1)C2=O | 27.4% (inactive)
C[C@H]1[C@H](C)CC[C@]2(CO)CC[C@]3(C)C(=CC[C@@H]4[C@@]5(C)Cc6c([nH]c7ccccc67)C(C)(C)[C@@H]5CC[C@]43C)[C@H]12 | 81.7% (inactive)
CC[C@H](C)[C@@H]1NC(=O)[C@H]([C@@H](C)O)NC(=O)C(Cc2ccccc2)NC(=O)[C@@H]2CCCN2C(=O)C(C(C)C)NC(=O)C(Cc2ccccc2)NC(=O)CNC(=O)[C@@H]2CCCN2C1=O (stereo not given in full) | 5.19% (active)
Cc1ccc(C(=O)c2ccc(CC(=O)N=Nc3c(O)[nH]c4ccc(Br)cc34)n2C)cc1 | 89.4% (inactive)
C=C(C)[C@@H]1CCC[C@]2(C(=O)OC)CC[C@]3(C)[C@@H](CC[C@@H]4[C@@]5(C)CCCNC(C)(C)[C@@H]5CC[C@]43C)[C@@H]12 | 96.7% (inactive)
Cc1cc(-c2ccccc2)on1 | 89.2% (inactive)
Cc1ccc(/C=C2\COc3ccc(O)cc3C2=O)cc1 | -31.7% (active)
CC(=O)O.[In] | 93.4% (inactive)
O=c1oc2c(cc1-c1ccc(F)cc1)C(O)Oc1ccccc1-2 (stereo not given) | 101% (inactive)
COC(=O)[C@@H](NC(=O)NC(=O)NC(=O)CI)C(C)C | 77.9% (inactive)
O=C(CCl)n1nnnc1Cc1ccccc1 | 83.5% (inactive)
Cc1ccc([N+](=O)[O-])c(C)n1 | 115% (inactive)
OCCCCc1nccc2c1[nH]c1ccccc12 | 73.7% (inactive)
c1ccc2[nH]c(SSc3nc4ncncc4[nH]3)nc2c1 | 17.1% (inactive)
O=C1CCC/C=C\C[C@H]2C=C(Cl)C(=O)/C2=C/C[C@H](CCCCC(F)(F)F)OC(=O)CCC/C=C\C[C@H]2C=C(Cl)C(=O)/C2=C/C[C@H](CCCCC(F)(F)F)O1 | -16.5% [7.5 µM] (active)
C[C@@H]1C(=O)N(C[C@H](Cc2ccccc2)N(Cc2ccccc2)Cc2ccccc2)[C@]1(Cc1ccccc1)C(=O)OC(C)(C)C | 62.9% (inactive)
